Experimental data as given in the supplement of paper PMC10849652.
Targets with a hit are over-represented here; the source holds about 7,900 in all. About 0.6% of all pairs of compound and target were hits.

Experiments:
Assay in all cases: log2 fold change, soluble protein after heating vs DMSO (PISA); higher = thermal stabilisation; K562 cells, 10 uM, 30 min; active = over 0.2 and 3.5 SD of the protein, either way, in both replicates (recomputed)
IRAK-1-4 Inhibitor I = compound: C1COCCN1CCN2C3=CC=CC=C3N=C2NC(=O)C4=CC(=CC=C4)[N+](=O)[O-] [IRAK-1-4 Inhibitor I]
How it was run: (§1)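 Soluble protein was defined as the supernatant after 21,000xg for 90 min. It came from K562 cells at 2×10^6 cells/mL given 10 μM compound for 30 min, heated in aliquots for 3 min across 48°C-58°C, pooled, and extracted in PBS with 0.5% NP-40 at 4°C, and was quantified by TMTpro 16plex LC-MS/MS with equalised channel sums. Thermal stability against control samples, from duplicates, is reported as log2 fold change.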

ibrutinib = compound: C=CC(=O)N1CCC[C@@H](n2nc(-c3ccc(Oc4ccccc4)cc3)c3c(N)ncnc32)C1 [ibrutinib]
How it was run: as §1

[1] = compound: CC(=O)c1cnc2ccc(-c3cc(Cl)c(O)c(Cl)c3)nc2c1N[C@H]1CC[C@H](CN(C)C)CC1
How it was run: as §1

[2] = compound: CC(C)(O)CC(=O)NCCn1ccc2ncnc(Nc3ccc(Oc4cccc(C(F)(F)F)c4)c(Cl)c3)c21
How it was run: as §1

[3] = compound: CC(C)C1=C2N=C(C=C(N2N=C1)NCC3=CC=CC=C3)NCCCCCCN
How it was run: as §1

pinometostat = compound: CC(C)N(C[C@H]1O[C@@H](n2cnc3c(N)ncnc32)[C@H](O)[C@@H]1O)[C@H]1C[C@@H](CCc2nc3cc(C(C)(C)C)ccc3[nH]2)C1 [pinometostat]
How it was run: as §1

[4] = compound: CC1=C(C(CC(=O)N1)C2=CC=C(C=C2)C(F)(F)F)C(=O)NC3=C(C=C4C(=C3)C=NN4)F
How it was run: as §1

[5] = compound: CC1=C(C2=C(C=C1)C(=O)C3=CC=CC=C3N2CCCN)C
How it was run: as §1

[6] = compound: CC1=C(C=C(C=C1)NC(=O)C2=CC(=CC=C2)C(C)(C)C#N)NC3=CC4=C(C=C3)N=CN(C4=O)C
How it was run: as §1

[7] = compound: CC1=CC=C(C=C1)SC2=C3C=C(SC3=CN=C2)C(=O)N
How it was run: as §1

[8] = compound: CC1=NC(=CC=C1)C2=C(N=C(N2)C(C)(C)C)C3=CC4=NC=CN=C4C=C3
How it was run: as §1

Nexturastat A = compound: CCCCN(Cc1ccc(C(=O)NO)cc1)C(=O)Nc1ccccc1 [Nexturastat A]
How it was run: as §1

vemurafenib = compound: CCCS(=O)(=O)Nc1ccc(F)c(C(=O)c2c[nH]c3ncc(-c4ccc(Cl)cc4)cc23)c1F [vemurafenib]
How it was run: as §1

[9] = compound: CCCS(=O)(=O)Nc1ccc(F)c(C(=O)c2c[nH]c3ncc(Cl)cc23)c1F
How it was run: as §1

[10] = compound: CCCc1cc(C)[nH]c(=O)c1CNC(=O)c1cc(-c2ccnc(N3CCN(C)CC3)c2)cc2c1cnn2C(C)C
How it was run: as §1

givinostat = compound: CCN(CC)Cc1ccc2cc(COC(=O)Nc3ccc(C(=O)NO)cc3)ccc2c1 [givinostat]
How it was run: as §1

barasertib = compound: CCN(CCCOc1ccc2c(Nc3cc(CC(=O)Nc4cccc(F)c4)[nH]n3)ncnc2c1)CCOP(=O)(O)O [barasertib]
How it was run: as §1

ralimetinib = compound: CC(C)(C)Cn1c(N)nc2ccc(-c3[nH]c(C(C)(C)C)nc3-c3ccc(F)cc3)nc21 [ralimetinib]
How it was run: as §1

[11] = compound: CC(C)C[C@@H](C=O)NC(=O)[C@H](CC(C)C)NC(=O)[C@H](CC(C)C)NC(=O)OCc1ccccc1
How it was run: as §1

[12] = compound: CC1=C(C=C(C=C1)NC(=O)C2=CC(=CC=C2)N(C)C)NC(=O)C3=CC=C(C=C3)O
How it was run: as §1

Measured: log2 fold change

SHROOM2 (UniProt Q13796)
UniProt Q13796, sequence (Q13796 whole entry, looked up): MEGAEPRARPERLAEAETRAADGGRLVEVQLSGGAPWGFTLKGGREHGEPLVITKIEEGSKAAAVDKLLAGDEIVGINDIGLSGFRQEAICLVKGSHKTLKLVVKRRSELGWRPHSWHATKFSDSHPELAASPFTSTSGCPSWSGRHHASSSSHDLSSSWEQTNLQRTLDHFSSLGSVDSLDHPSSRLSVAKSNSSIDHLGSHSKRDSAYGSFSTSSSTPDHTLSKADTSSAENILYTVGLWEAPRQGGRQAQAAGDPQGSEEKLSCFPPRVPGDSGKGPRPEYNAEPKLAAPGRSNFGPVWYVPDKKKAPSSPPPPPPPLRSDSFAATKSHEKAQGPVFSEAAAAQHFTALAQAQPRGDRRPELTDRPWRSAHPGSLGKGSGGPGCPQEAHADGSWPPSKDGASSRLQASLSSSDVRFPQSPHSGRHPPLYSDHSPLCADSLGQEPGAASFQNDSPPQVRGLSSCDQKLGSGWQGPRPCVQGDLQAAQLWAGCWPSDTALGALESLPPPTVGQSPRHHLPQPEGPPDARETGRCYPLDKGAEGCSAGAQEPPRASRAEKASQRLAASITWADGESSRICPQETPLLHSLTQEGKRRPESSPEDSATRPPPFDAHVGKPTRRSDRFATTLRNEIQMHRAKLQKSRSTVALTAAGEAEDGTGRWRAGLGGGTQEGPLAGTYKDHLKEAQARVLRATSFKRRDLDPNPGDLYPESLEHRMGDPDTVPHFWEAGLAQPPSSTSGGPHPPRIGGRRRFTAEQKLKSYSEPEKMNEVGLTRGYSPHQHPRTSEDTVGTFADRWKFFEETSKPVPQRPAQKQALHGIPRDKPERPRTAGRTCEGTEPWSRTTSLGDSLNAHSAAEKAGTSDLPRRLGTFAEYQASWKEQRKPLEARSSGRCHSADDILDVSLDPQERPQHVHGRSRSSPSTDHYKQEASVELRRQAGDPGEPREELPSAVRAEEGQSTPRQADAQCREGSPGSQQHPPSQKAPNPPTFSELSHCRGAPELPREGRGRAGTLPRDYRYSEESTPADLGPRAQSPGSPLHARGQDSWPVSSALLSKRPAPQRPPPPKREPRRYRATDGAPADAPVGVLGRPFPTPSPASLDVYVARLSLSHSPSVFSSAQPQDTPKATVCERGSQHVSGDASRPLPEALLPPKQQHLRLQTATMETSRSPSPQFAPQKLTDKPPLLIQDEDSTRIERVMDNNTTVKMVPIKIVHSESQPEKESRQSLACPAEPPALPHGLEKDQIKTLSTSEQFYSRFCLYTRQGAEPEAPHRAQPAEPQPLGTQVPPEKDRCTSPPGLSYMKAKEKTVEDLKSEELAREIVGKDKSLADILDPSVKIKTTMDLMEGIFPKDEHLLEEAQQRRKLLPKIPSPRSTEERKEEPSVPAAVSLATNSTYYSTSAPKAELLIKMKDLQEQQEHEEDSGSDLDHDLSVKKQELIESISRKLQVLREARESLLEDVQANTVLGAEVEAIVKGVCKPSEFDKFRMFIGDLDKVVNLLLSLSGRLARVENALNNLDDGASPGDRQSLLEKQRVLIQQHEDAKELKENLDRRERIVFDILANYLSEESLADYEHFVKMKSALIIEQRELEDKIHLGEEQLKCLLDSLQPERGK
active: Nexturastat A 0.763
inactive: IRAK-1-4 Inhibitor I 0.236 | ibrutinib 0.065 | [1] 0.137 | [2] 0.009 | [3] 0.155 | pinometostat -0.182 | [4] -0.015 | [5] 0.072 | [6] -0.104 | [7] 0.011 | [8] -0.206 | vemurafenib -0.078 | [9] -0.179 | [10] -0.207 | givinostat 0.238 | barasertib 0.071

SIDT2 isoform 2 (UniProt Q8NBJ9)
UniProt Q8NBJ9, sequence (Q8NBJ9 whole entry, looked up): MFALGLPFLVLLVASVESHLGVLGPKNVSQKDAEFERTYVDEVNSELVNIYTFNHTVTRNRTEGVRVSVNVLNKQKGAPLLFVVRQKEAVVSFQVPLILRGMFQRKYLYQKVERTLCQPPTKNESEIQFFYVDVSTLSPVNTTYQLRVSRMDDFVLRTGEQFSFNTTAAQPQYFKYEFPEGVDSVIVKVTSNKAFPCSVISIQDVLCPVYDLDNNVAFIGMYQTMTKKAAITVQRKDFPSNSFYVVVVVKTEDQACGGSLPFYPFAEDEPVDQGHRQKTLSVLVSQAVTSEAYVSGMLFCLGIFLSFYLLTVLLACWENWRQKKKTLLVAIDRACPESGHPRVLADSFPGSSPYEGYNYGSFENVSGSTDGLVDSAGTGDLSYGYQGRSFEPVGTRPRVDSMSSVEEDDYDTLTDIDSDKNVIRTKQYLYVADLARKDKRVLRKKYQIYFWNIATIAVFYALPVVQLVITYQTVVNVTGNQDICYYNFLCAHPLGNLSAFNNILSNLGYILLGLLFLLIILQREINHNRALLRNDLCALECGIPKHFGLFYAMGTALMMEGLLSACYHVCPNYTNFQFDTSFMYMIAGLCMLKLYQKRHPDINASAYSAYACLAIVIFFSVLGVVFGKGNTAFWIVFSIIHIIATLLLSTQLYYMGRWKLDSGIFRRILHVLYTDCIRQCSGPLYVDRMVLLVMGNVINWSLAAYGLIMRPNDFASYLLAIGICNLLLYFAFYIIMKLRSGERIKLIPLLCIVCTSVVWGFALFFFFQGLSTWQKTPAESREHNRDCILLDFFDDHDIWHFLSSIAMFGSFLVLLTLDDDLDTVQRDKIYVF
inactive: IRAK-1-4 Inhibitor I -0.017 | ibrutinib 0.123 | [1] -0.039 | ralimetinib -0.143 | [2] -0.021 | [11] 0 | pinometostat 0.271 | [4] 0.009 | [5] 0.005 | [6] -0.021 | [12] 0.019 | [7] -0.025 | Nexturastat A 0.042 | vemurafenib 0.019 | [9] -0.033 | [10] 0.017 | givinostat 0.038 | barasertib -0.148
active: [3] -0.353 | [8] -0.367

RCOR3 isoform 3 (UniProt Q9P2K3)
inactive: IRAK-1-4 Inhibitor I 0.009 | ibrutinib -0.053 | [1] -0.188 | ralimetinib 0.017 | [3] -0.048 | [11] 0.062 | pinometostat -0.038 | [4] 0.011 | [5] -0.035 | [6] -0.12 | [12] -0.046 | [7] 0.051 | [8] 0.012 | vemurafenib 0.025 | [9] 0.031 | [10] -0.022 | givinostat 0.075 | barasertib 0.098

SF3B5 (UniProt Q9BWJ5)
UniProt Q9BWJ5, sequence (Q9BWJ5 whole entry, looked up): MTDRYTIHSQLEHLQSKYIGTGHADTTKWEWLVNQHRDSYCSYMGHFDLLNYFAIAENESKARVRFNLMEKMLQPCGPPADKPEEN
inactive: IRAK-1-4 Inhibitor I 0.055 | ibrutinib 0.127 | [1] -0.067 | [2] -0.224 | [3] 0.118 | pinometostat 0.045 | [4] 0.011 | [5] 0.156 | [6] 0.003 | [7] 0.072 | [8] 0.111 | Nexturastat A 0.042 | vemurafenib -0.055 | [9] -0.027 | [10] -0.009 | givinostat 0.129 | barasertib -0.12

SASH1 (UniProt O94885)
UniProt O94885, sequence (O94885 whole entry, looked up): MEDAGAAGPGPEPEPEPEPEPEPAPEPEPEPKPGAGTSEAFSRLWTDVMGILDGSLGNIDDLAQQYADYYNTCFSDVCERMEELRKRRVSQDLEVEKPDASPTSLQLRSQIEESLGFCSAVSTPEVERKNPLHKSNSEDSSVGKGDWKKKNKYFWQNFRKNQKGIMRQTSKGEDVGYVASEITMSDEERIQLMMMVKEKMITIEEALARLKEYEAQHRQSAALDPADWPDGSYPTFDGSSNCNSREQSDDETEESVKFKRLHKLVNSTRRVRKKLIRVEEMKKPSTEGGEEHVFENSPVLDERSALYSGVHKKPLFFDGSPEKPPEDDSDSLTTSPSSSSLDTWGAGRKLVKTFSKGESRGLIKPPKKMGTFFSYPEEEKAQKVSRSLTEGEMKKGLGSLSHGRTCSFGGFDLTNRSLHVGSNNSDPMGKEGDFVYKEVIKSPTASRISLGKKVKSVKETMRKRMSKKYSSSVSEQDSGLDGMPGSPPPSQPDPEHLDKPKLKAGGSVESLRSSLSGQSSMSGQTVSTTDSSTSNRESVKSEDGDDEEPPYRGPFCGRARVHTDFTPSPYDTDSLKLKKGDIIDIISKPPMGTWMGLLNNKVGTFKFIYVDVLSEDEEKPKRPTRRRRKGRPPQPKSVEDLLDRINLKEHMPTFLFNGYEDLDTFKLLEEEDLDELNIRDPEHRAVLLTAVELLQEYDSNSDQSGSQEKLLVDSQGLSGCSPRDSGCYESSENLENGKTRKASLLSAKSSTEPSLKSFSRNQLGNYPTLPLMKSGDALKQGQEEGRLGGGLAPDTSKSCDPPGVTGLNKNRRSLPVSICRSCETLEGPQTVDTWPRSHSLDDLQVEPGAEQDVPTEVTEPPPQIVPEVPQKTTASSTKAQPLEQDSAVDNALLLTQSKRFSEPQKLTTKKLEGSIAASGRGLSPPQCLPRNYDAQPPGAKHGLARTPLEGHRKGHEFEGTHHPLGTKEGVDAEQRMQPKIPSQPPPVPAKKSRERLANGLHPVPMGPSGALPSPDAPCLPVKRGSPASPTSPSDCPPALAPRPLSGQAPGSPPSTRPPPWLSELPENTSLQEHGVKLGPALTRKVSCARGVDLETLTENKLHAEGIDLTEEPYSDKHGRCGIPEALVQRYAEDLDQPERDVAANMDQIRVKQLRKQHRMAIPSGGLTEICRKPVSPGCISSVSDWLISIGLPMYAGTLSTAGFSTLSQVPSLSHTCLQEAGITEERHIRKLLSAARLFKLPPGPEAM
inactive: IRAK-1-4 Inhibitor I 0.145 | ibrutinib -0.069 | [1] -0.097 | ralimetinib -0.138 | [2] 0.002 | [3] -0.25 | [11] 0.152 | pinometostat 0.081 | [4] -0.077 | [5] 0.07 | [6] 0.046 | [12] -0.013 | [7] 0.024 | [8] 0.01 | Nexturastat A 0.038 | vemurafenib -0.043 | [9] 0.097 | [10] -0.031 | givinostat -0.063 | barasertib 0.071

RPS21 (UniProt P63220)
inactive: IRAK-1-4 Inhibitor I -0.004 | ibrutinib -0.035 | [1] 0.055 | ralimetinib -0.014 | [2] 0.069 | [3] 0.056 | [11] 0.075 | pinometostat -0.022 | [4] 0.014 | [5] -0.02 | [6] -0.007 | [12] 0.01 | [7] -0.042 | [8] -0.007 | Nexturastat A -0.033 | vemurafenib -0.077 | [9] -0.072 | [10] -0.038 | givinostat -0.015 | barasertib -0.016

SLC12A5 (UniProt Q9H2X9)
inactive: IRAK-1-4 Inhibitor I -0.024 | ibrutinib -0.006 | [1] -0.101 | [2] 0.14 | [3] 0.052 | pinometostat -0.113 | [5] 0.047 | [6] 0.074 | [7] 0.108 | [8] 0.198 | Nexturastat A 0.001 | vemurafenib -0.105 | [9] 0.081 | [10] -0.018 | givinostat 0.016 | barasertib -0.004

SEC24A (UniProt O95486)
UniProt O95486, sequence (O95486 whole entry, looked up): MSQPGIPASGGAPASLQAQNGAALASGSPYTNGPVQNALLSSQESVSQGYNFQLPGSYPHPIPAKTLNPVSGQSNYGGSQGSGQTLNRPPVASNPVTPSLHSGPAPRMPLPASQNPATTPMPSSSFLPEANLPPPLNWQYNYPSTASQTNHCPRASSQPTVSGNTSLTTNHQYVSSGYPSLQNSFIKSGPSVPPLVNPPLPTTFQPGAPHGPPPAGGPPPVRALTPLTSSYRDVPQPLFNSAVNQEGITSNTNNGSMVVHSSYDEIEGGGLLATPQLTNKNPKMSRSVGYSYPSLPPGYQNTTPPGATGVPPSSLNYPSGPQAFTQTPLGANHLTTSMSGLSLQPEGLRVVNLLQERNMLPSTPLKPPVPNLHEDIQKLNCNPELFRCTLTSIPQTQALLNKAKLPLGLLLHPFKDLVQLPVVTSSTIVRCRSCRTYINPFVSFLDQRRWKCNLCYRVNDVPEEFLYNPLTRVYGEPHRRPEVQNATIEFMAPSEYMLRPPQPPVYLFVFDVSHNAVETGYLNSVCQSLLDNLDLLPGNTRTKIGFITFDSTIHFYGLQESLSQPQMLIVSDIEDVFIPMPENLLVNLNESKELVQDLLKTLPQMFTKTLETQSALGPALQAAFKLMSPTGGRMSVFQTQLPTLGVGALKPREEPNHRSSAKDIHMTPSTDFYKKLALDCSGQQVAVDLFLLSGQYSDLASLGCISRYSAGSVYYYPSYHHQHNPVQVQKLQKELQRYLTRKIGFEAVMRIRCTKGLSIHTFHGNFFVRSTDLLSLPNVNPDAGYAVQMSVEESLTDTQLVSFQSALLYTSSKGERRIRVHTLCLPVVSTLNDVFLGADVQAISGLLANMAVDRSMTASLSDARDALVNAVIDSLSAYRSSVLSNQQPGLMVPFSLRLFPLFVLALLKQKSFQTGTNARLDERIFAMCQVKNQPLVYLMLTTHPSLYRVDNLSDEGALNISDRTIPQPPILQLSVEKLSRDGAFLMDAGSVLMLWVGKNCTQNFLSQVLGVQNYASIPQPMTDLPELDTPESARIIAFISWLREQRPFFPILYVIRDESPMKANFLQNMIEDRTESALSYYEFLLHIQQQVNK
inactive: IRAK-1-4 Inhibitor I -0.038 | ibrutinib -0.017 | [1] -0.013 | ralimetinib 0.018 | [2] -0.066 | [3] -0.057 | [11] -0.005 | pinometostat 0.005 | [4] 0.009 | [5] 0.019 | [6] 0.025 | [12] -0.089 | [7] 0 | [8] 0.012 | Nexturastat A -0.04 | vemurafenib 0.023 | [9] 0.051 | [10] 0.08 | givinostat 0.072 | barasertib 0.006
